Reference: PubChem BioAssay (Tox21)
Records with an inconclusive call do not appear. Some compounds were tested as several samples or in several runs, with calls that do not always agree. Calls of active or inactive are those of the source. Unless noted, the call rests on the fitted dose curve; in most records, active means well fitted curve in the direction sought with a large enough effect in the repeat runs; inconclusive means weak or mixed curves; inactive means no such curve, though single readings can be large; an effect the other way counts as inactive or inconclusive.

Key:
[1] = qHTS assay for small molecule agonists of the p53 signaling pathway - cell viability (AID 651633; calls by dose curve; further: nearly all actives have a fitted effect of over 30% in size; further: potency means the concentration at half of the fitted maximal effect)
Summary of the method: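 p53RE-bla cells were treated with compound for 16 hours at 37 C. Cytotoxicity was then measured as CellTiter-Glo luminescence after 30 min at room temperature.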

[2] = qHTS assay for small molecules that induce genotoxicity in human embryonic kidney cells expressing luciferase-tagged ATAD5 - cell viability (AID 651634; calls by dose curve; further: nearly all actives have a fitted effect of over 25% in size)
Summary of the method: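 Here HEK293T cells with the ATAD5 luciferase reporter are incubated with test compounds for 15.5 hr, and cytotoxicity is then gauged by measuring protease activity in live cells using fluorescence.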

[3] = qHTS assay to test for compound auto fluorescence at 590 nm (red) in HepG2 cells (AID 720674)
Summary of the method: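 Seeding: 2,000 HepG2 cells/well, MEM/10% FBS, overnight 37 C. Dosing: compound vs DMSO. Incubation: 1 hr, 37 C, 5% CO2. Read: fluorescence 540 ex/590 em, Rose Bengal sodium as red reference.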

[4] = qHTS assay to test for compound auto fluorescence at 535 nm (green) in HepG2 cells (AID 720675)
[5] = qHTS assay to test for compound auto fluorescence at 460 nm (blue) in HEK293 cells (AID 720678)
Summary of the method: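 Blue-channel (Ex/Em 405/460 nm) intensity measured in HEK293 cultures after overnight compound exposure at 37C; signal expressed relative to triamterene. Cells plated 2,000 per well in 10% dialyzed FBS medium and allowed 4-5 hr to attach.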

[6] = qHTS assay to test for compound auto fluorescence at 590 nm (red) in HEK293 cells (AID 720679)
Summary of the method: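 Red-channel autofluorescence (Ex/Em 540/590 nm; Rose Bengal sodium reference) was measured after overnight 37C, 5% CO2 exposure of attached HEK293 cells, 2,000 per well in medium with 10% dialyzed FBS.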

[7] = qHTS assay to test for compound auto fluorescence at 535 nm (green) in HEK293 cells (AID 720680)
[8] = qHTS assay to test for compound auto fluorescence at 460 nm (blue) in HEK293 cell free culture (AID 720681)
Summary of the method: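 Compounds were added to cell-free DMEM with 10% FBS and fluorescence read directly. The blue channel used 405 nm excitation and 460 nm emission, with triamterene as the reference fluorophore.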

[9] = qHTS assay to test for compound auto fluorescence at 535 nm (green) in HEK293 cell free culture (AID 720682)
Summary of the method: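 DMEM + 10% FBS, cell-free; cpd or DMSO pinned in; Ex485/Em535 read; output as fluorescein-equivalent signal.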

[10] = qHTS assay to test for compound auto fluorescence at 590 nm (red) in HEK293 cell free culture (AID 720683)
Summary of the method: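 Cell-free wells of DMEM with 10% FBS received compound, and intrinsic fluorescence was read at excitation/emission 540/590 nm. Values expressed as equivalence to Rose Bengal sodium.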

[11] = qHTS assay to test for compound auto fluorescence at 590 nm (red) in HepG2 cell free culture (AID 720684)
Summary of the method: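 Rose Bengal sodium served as the reference for red signal. Test compounds were dispensed into serum-containing MEM (10% FBS) without cells, and plates were read at 540/590 nm.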

[12] = qHTS assay to test for compound auto fluorescence at 460 nm (blue) in HepG2 cell free culture (AID 720685)
Summary of the method: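 Cell-free plates of MEM plus 10% FBS received 23 nL compound or DMSO vehicle; blue-channel (405/460 nm) intensity scored against triamterene as reference fluorophore.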

[13] = qHTS assay to test for compound auto fluorescence at 535 nm (green) in HepG2 cell free culture (AID 720686)
[14] = qHTS assay to test for compound auto fluorescence at 460 nm (blue) in HepG2 cells (AID 720687)
Summary of the method: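 HepG2 cells in MEM with 10% FBS, attached overnight at 37 C, were exposed to compound or DMSO for 1 hr at 37 C, 5% CO2. Blue fluorescence was read at 405/460 nm, with triamterene as reference fluorophore.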

[15] = target: Glucocorticoid receptor (Homo sapiens) (UniProt P04150); assay: qHTS assay to identify small molecule agonists of the glucocorticoid receptor (GR) signaling pathway (AID 720691; active means well fitted activation curve with a large enough effect in the signal ratio in the repeat runs, not every such curve was filed as active; the % refers to the signal ratio; further: potency means the concentration at half of the fitted maximal effect)
Chain of Glucocorticoid receptor (Homo sapiens) (P04150 whole entry, looked up): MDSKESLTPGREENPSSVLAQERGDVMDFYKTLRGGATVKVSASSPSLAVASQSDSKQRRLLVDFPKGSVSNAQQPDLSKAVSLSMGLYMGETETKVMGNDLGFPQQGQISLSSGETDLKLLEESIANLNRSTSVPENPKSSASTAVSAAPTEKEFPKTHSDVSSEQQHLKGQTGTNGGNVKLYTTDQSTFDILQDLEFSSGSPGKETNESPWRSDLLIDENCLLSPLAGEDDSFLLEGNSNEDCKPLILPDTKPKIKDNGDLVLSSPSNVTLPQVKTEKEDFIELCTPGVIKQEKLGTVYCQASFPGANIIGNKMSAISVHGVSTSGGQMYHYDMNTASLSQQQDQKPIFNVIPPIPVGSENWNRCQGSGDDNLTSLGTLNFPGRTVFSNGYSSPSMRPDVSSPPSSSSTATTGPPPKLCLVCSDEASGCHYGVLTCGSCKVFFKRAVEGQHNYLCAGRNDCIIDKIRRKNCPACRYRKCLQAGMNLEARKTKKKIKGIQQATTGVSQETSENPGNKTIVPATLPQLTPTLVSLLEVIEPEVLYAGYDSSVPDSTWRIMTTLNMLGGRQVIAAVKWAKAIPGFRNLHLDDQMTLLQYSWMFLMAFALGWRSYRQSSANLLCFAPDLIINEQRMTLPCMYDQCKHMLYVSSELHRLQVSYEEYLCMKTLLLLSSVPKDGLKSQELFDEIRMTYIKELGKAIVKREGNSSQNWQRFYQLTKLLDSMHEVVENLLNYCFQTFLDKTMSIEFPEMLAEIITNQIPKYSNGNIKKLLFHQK
Summary of the method: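 Compounds in DMSO, alongside positive controls, were added to GR-bla HeLa reporter cells and incubated 18 h at 37 C; GRE-driven beta-lactamase was detected by fluorescence after 2 h with FRET substrate at room temperature.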

[16] = target: Glucocorticoid receptor (Homo sapiens) (UniProt P04150); assay: qHTS assay to identify small molecule antagonists of the glucocorticoid receptor (GR) signaling pathway (AID 720692; active means well fitted inhibition curve with a large enough effect in the signal ratio in the repeat runs, not every such curve was filed as active; the % refers to the signal ratio; further: potency means the concentration at half of the fitted maximal effect)
Summary of the method: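 In a 1536-well cell format, compounds were added 4 h after seeding GR-bla HeLa cells, together with dexamethasone at 5 nM final; reporter activity was measured by FRET-substrate fluorescence following 18 h at 37 C.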

[17] = qHTS assay for small molecule disruptors of the mitochondrial membrane potential - cell viability (AID 720634; calls by dose curve;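 further: human HepG2 liver cancer cells; series mostly up to about 83 µM; nearly all actives have a fitted effect of over 20% in size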)
Summary of the method: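 Viability of HepG2 cells is scored from ATP content by luminescence; cells are exposed to compound for 1 hr at 37 C and 5% CO2, then dosed with m-MPI dye before the CellTiter-Glo reagent.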

[18] = qHTS assay for small molecule disruptors of the mitochondrial membrane potential (AID 720635); further: potency means the concentration at half of the fitted maximal effect
Summary of the method: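 HepG2 cells exposed to compound 1 hr at 37C, then Mito-MPS dye 30 min. Ratio read of aggregate (540/590 nm) versus monomer (490/535 nm) fluorescence.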
On the % scale 0 is the no-effect control and ±100 the full control effect.

COC(OC)(C(=O)c1ccccc1)c1ccccc1
inactive: Potency [1] | Potency [2] | outcome [3] | outcome [4] | Potency [5] | outcome [6] | outcome [7] | Potency [8] | outcome [9] | outcome [10] | outcome [11] | Potency [12] | outcome [13] | Potency [14] | Potency [15] | Potency [16]

COc1ccc(C(=O)c2cccc(O)c2)c(OC)c1
inactive: Potency [1] | Potency [2] | Potency [17] | outcome [3] | outcome [4] | Potency [5] | outcome [6] | outcome [7] | Potency [8] | outcome [9] | outcome [10] | outcome [11] | Potency [12] | outcome [13] | Potency [14] | Potency [15]

CCCOc1ccc(S(=O)(=O)N2CCN(CC)CC2)cc1-c1nc2c(CC)n(Cc3ccccn3)nc2c(=O)[nH]1
inactive: Potency [1] | Potency [2] | Potency [17] | outcome [4] | Potency [5] | outcome [6] | outcome [7] | Potency [8] | outcome [9] | outcome [10] | outcome [11] | Potency [12] | outcome [13] | Potency [14] | Potency [15]

Cc1cc(C(=C2C=CC(=Nc3ccc(S(=O)(=O)O)cc3S(=O)(=O)O)C=C2)c2ccc(Nc3ccc(S(=O)(=O)O)cc3)cc2)ccc1N
inactive: Potency [1] | Potency [2] | Potency [17] | outcome [3] | outcome [4] | Potency [5] | outcome [6] | outcome [7] | Potency [8] | outcome [9] | outcome [10] | outcome [11] | Potency [12] | outcome [13] | Potency [14] | Potency [15]

CCc1nn(CCCN2CCN(c3cccc(Cl)c3)CC2)c(=O)n1CCOc1ccccc1
26.6 µM (active) and inactive: Potency [1]
inactive: outcome [3] | outcome [4] | Potency [5] | outcome [6] | outcome [7] | Potency [8] | outcome [9] | outcome [10] | outcome [11] | Potency [12] | outcome [13] | Potency [14]

CC(=O)OCC(=O)[C@@]12OC(C)(C)O[C@@H]1C[C@H]1[C@@H]3C[C@H](F)C4=CC(=O)C=C[C@]4(C)[C@@]3(F)[C@@H](O)C[C@@]12C
inactive: Potency [1] | Potency [2] | Potency [17] | Potency [18] | fluorescence, % of fluorescein control [4] -0.0438% [at 18.6 µM] | fluorescence, % of triamterene [5] -0.188% [at 18.6 µM] | fluorescence, % of fluorescent control [6] 0.156% [at 18.6 µM] | fluorescence, % of fluorescein [7] -0.0611% [at 18.6 µM] | fluorescence, % of fluorescent control [8] -0.0905% [at 18.6 µM] | activity change [9] -0.0593% [at 18.6 µM] | fluorescence, % of Rose Bengal [11] -0.181% [at 18.6 µM] | fluorescence, % of fluorescent control [12] -0.0666% [at 18.6 µM] | fluorescence, % of fluorescein control [13] -0.0467% [at 18.6 µM] | fluorescence, % of fluorescent control [14] 0.231% [at 18.6 µM]
active: Potency [15] 0.0064 µM

COCCOC
inactive: Potency [1] | outcome [3] | outcome [4] | Potency [5] | outcome [7] | Potency [8] | outcome [9] | outcome [11] | Potency [12] | outcome [13] | Potency [14] | Potency [15]

NC(=O)Nc1ccc(Cl)c(Cl)c1
inactive: Potency [1] | Potency [2] | Potency [17] | outcome [3] | outcome [4] | Potency [5] | outcome [7] | Potency [8] | outcome [9] | outcome [11] | Potency [12] | outcome [13] | Potency [14]
active: Potency [18] 48.4 µM | Potency [16] 48.9 µM

CCC(Cc1ccccc1)(C(=O)c1ccc(N2CCOCC2)cc1)N(C)C (configuration not stated)
active: Potency [18] 30.6 µM
inactive: Potency [2] | outcome [3] | outcome [4] | Potency [5] | outcome [6] | outcome [7] | Potency [8] | outcome [9] | outcome [10] | outcome [11] | Potency [12] | outcome [13] | Potency [14]

CCCCCCCC/C=C\CCCCCCCC(=O)OC
inactive: Potency [1] | Potency [2] | Potency [18] | outcome [4] | Potency [5] | outcome [6] | outcome [7] | Potency [8] | outcome [9] | outcome [10] | outcome [11] | Potency [12] | outcome [13] | Potency [14] | Potency [15]
